Screening results: PubChem, The Scripps Research Institute Molecular Screening Center
hcDAF-12 act – H. contortus DAF-12 activation, primary screen; activation, % at 6.8 µM; 370,000 tested, 1.4% active; HEK293 hcDAF-12 lit1-tk-luc reporter, luminescence; 0% DMSO, 100% Δ7-dafachronic acid;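 active = activation above the mean of all tested compounds plus 3 SD, cut at about 5.5% in these data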;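 note: 100% = response to 3 µM Δ7-dafachronic acid high control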
DAX1 inh-1 – inhibits human nuclear receptor DAX1 | AID 504766 | HEK293 Gal4-DAX1 luciferase reporter, luminescence | inhibition, % at 6.75 µM | 340,000 tested, 0.99% active | P51843;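 active = inhibition above the mean over all tested compounds plus 3 SD, cut at about 4.2% in these data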;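 note: 0% = DAX1-transfected cells with DMSO and 100% = empty-vector control cells with DMSO; inhibition shows as a rise in luminescence from relieved DAX1 repression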
Target sequence (P51843 207-470 limits assumed): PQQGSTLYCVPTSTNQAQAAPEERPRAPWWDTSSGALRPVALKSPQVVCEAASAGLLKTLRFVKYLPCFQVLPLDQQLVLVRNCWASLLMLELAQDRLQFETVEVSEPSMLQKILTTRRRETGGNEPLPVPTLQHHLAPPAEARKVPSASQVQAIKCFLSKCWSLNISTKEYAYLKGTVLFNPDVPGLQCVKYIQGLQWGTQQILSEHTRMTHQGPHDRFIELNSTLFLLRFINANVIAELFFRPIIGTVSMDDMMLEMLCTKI
ssDAF12 agonist – activates DAF-12 receptor from parasite S. stercoralis; HEK293 ssDAF-12/GRIP1 lit1-tk-luc reporter, luminescence; % of 3 µM dafachronic acid response; AID 652126; activation, % at 6.8 µM; 370,000 tested, 1% active;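 active = activation above the mean over all tested compounds plus 3 SD, cut at about 0.9% in these data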;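 note: 0% = DMSO-only wells and 100% = 3 µM delta7-dafachronic acid wells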
hgDAF12 agonist – hgDAF-12 agonism, primary luciferase screen; activation, % at 6.8 µM; 370,000 tested, 1.8% active; HEK293 GAL4-hgDAF12 UAS-luciferase reporter, agonist luminescence; normalized to butyrate control;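 active = activation above a cutoff set at the mean of all screened compounds plus 3 SD, cut at about 10% in these data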;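 note: 0% = DMSO wells and 100% = sodium butyrate wells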
AHR activator – human AHR activation | AHR-responsive luciferase reporter cells, luminescence | 320,000 tested, 2.5% active | P35869 | activation, % at 5 µM; in the data active = activation above about 47%;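 note: 0% = vehicle wells and 100% = reference agonist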
DAX1 inh-2 – inhibitors of DAX1 repression of SF-1 activated StAR promoter. HEK293T StAR-luciferase reporter, SF-1/DAX-1 repression relief. inhibition, % at 6.8 µM. 370,000 tested, 1.1% active. AID 652010;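 active = inhibition above the mean over all tested compounds plus 3 SD, cut at about 3.6% in these data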;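 note: 0% = DAX-1 cells with DMSO and 100% = cells lacking DAX-1 with DMSO; higher inhibition means more luminescence from relief of DAX-1 repression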
An asterisk follows results filed as active. The list is not random: actives were taken first. Their share in the collection is about 5.7%.

For S=C(Nc1ccc2c(c1)OCO2)Nc1ccc2c(c1)OCO2 the results were hcDAF-12 act 2.0, DAX1 inh-1 2.2, ssDAF12 agonist -0.4, hgDAF12 agonist 4.0, AHR activator 68.4* and DAX1 inh-2 0.6.
Screening COc1ccc2nc(NC(=O)Nc3cccc4ccccc34)sc2c1 returned hcDAF-12 act 3.1, DAX1 inh-1 1.2, ssDAF12 agonist -0.7, hgDAF12 agonist 4.3, AHR activator 64.5* and DAX1 inh-2 0.6.
Screening Cc1ccn2cc(-c3cccc(NC(=O)c4cccs4)c3)nc2c1 returned hcDAF-12 act -0.5, DAX1 inh-1 0.5, ssDAF12 agonist -0.8, hgDAF12 agonist 11.0*, AHR activator 6.8 and DAX1 inh-2 0.5.
Screening COc1ccc(C)cc1NC(=O)C(OC(=O)Cn1cnc2c1c(=O)n(C)c(=O)n2C)c1ccccc1 (stereo unspecified) returned hcDAF-12 act -1.2, DAX1 inh-1 -1.0, ssDAF12 agonist -1.5, hgDAF12 agonist -1.1, AHR activator 52.6* and DAX1 inh-2 -0.5.
`Cc1occc1C(=O)NC1CCCCCC1` gave hcDAF-12 act 0.8, DAX1 inh-1 -0.2, ssDAF12 agonist -0.5, hgDAF12 agonist 1.7, AHR activator 17.7 and DAX1 inh-2 1.0.
Screening N#Cc1cc(-c2ccccc2)c[nH]c1=O returned hcDAF-12 act 0.8, DAX1 inh-1 5.3*, ssDAF12 agonist -1.0, hgDAF12 agonist 0.1, AHR activator 0.3 and DAX1 inh-2 0.1.
COc1cc2c(cc1OC)C(c1ccccc1C(F)(F)F)CC(=O)N2 (stereo unspecified) was read as hcDAF-12 act -2.7, DAX1 inh-1 2.3, ssDAF12 agonist -1.5, hgDAF12 agonist -2.8, AHR activator 4.4 and DAX1 inh-2 -0.4.
Screening Cc1cc(N/N=C/c2c[nH]c3ccccc23)c2ccccc2n1 returned hcDAF-12 act 4.5, DAX1 inh-1 0.0, ssDAF12 agonist -0.2, hgDAF12 agonist 2.6, AHR activator 58.2* and DAX1 inh-2 -1.0.
For C=CCNC(=O)C12CCC(C)(C(=O)[C@H]1Br)C2(C)C (stereo partly specified) the results were hcDAF-12 act 1.1, DAX1 inh-1 6.9*, ssDAF12 agonist -0.3, hgDAF12 agonist 0.0, AHR activator 0.3 and DAX1 inh-2 0.1.
For O=C(O)Cc1ccc(-n2cccc2)cc1 the results were hcDAF-12 act 0.2, DAX1 inh-1 -0.3, ssDAF12 agonist -1.0, hgDAF12 agonist 0.6, AHR activator 2.2 and DAX1 inh-2 0.5.
`Cc1cc2ncn(/N=C/c3ccc4c(c3)OCO4)c2cc1C` gave hcDAF-12 act -0.3, DAX1 inh-1 0.6, ssDAF12 agonist -1.7, hgDAF12 agonist -0.8, AHR activator 55.1* and DAX1 inh-2 -0.2.
CCCCn1c(SCC(=O)Nc2oc(C)c3c(C)n[nH]c(=O)c23)nc2cc(S(N)(=O)=O)ccc21 was read as hcDAF-12 act -0.8, DAX1 inh-1 -0.7, ssDAF12 agonist -0.9, hgDAF12 agonist 2.6, AHR activator 5.9 and DAX1 inh-2 0.9.
For CCOC(=O)CCCn1ccc2cc(S(=O)(=O)N3CCCC3)ccc21 the results were hcDAF-12 act -1.0, DAX1 inh-1 0.0, ssDAF12 agonist -1.0, hgDAF12 agonist -0.9, AHR activator -0.7 and DAX1 inh-2 -0.5.
Cc1ccsc1/C=N\NC(=O)c1ccc2c(c1)OCO2 was read as hcDAF-12 act 4.0, DAX1 inh-1 2.0, ssDAF12 agonist -0.7, hgDAF12 agonist 10.3, AHR activator 22.4 and DAX1 inh-2 4.0*.
For CCCCCCn1c(O)c(/C=C2\C=NN=C2c2ccccc2)sc1=S the results were hcDAF-12 act 2.5, DAX1 inh-1 1.4, ssDAF12 agonist -0.3, hgDAF12 agonist -0.2, AHR activator 16.2 and DAX1 inh-2 0.9.
`COc1cc2c(cc1NC(=O)CSc1ccc(Cl)cc1)oc1ccccc12` gave hcDAF-12 act 1.6, DAX1 inh-1 -0.1, ssDAF12 agonist -1.0, hgDAF12 agonist -0.6, AHR activator 6.5 and DAX1 inh-2 -0.8.
Screening COc1ccc(C2CC(=O)c3c(O)cc(O)cc3O2)cc1O (stereo unspecified) returned hcDAF-12 act 0.3, DAX1 inh-1 4.8*, ssDAF12 agonist -0.9, hgDAF12 agonist 8.8 and DAX1 inh-2 3.5.
`CCCNC(=O)C1(C)CCCN(Cc2cccc3ccccc23)C1` (stereo unspecified) gave hcDAF-12 act -0.9, ssDAF12 agonist -1.8, hgDAF12 agonist -0.7 and DAX1 inh-2 0.2.
Screening COc1ccccc1-c1cc(C(=O)NC(C)C)no1 returned hcDAF-12 act 4.9, DAX1 inh-1 1.4, ssDAF12 agonist 0.4, hgDAF12 agonist 8.4, AHR activator 33.1 and DAX1 inh-2 1.6.
CCN(CC)c1ccc(/C=N/NC(=O)c2cc3ccccc3[nH]2)cc1 was read as hcDAF-12 act 0.2, DAX1 inh-1 -0.1, ssDAF12 agonist -0.3, hgDAF12 agonist 3.4, AHR activator 58.4* and DAX1 inh-2 -0.4.
`CC1NC(=O)c2cc3ccccc3cc2-n2c1nc1cc(F)ccc1c2=O` (stereo unspecified) gave hcDAF-12 act 4.3, DAX1 inh-1 -0.2, ssDAF12 agonist 1.8*, hgDAF12 agonist 0.6 and DAX1 inh-2 -0.3.
`CCCC(=O)Nc1ccc(C(=O)NN=C(C2CC2)C2CC2)cc1` gave hcDAF-12 act -2.1, DAX1 inh-1 4.5*, ssDAF12 agonist -1.1, hgDAF12 agonist 1.3, AHR activator 18.9 and DAX1 inh-2 -0.4.
Screening COC1CCN(C(=O)C2CCC(=O)N(C3CCCCCC3)C2)CC1 (stereo unspecified) returned hcDAF-12 act 6.3*, DAX1 inh-1 0.6, ssDAF12 agonist 0.0, hgDAF12 agonist 5.0, AHR activator 0.4 and DAX1 inh-2 0.7.
CC(C)NC(=O)N(C)C[C@H]1OCCCC[C@H](C)Oc2ccc(NS(=O)(=O)c3ccccc3)cc2C(=O)N([C@H](C)CO)C[C@H]1C was read as hcDAF-12 act -1.2, DAX1 inh-1 1.6, ssDAF12 agonist -0.4, hgDAF12 agonist -1.0 and DAX1 inh-2 -0.5.
`O=C(CN1C(=O)NC(c2ccccc2)(c2ccccc2)C1=O)NCc1ccco1` gave hcDAF-12 act -1.5, DAX1 inh-1 0.9, ssDAF12 agonist -0.9, hgDAF12 agonist 0.4, AHR activator -1.3 and DAX1 inh-2 -0.5.
O=C(/C=C/CCc1ccc2c(c1)OCO2)N1CCCCC1 was read as hcDAF-12 act -0.8, DAX1 inh-1 2.6, ssDAF12 agonist -1.0, hgDAF12 agonist 5.6, AHR activator 5.9 and DAX1 inh-2 0.5.
Screening Cc1ccc(S(=O)(=O)NC(=O)C2(C)CCN2C(=O)Cc2cc(F)ccc2F)nc1 (stereo unspecified) returned hcDAF-12 act 1.2, ssDAF12 agonist -0.8, hgDAF12 agonist -1.5 and DAX1 inh-2 0.8.
`COc1nc(NCCO)nc(Nc2cc(Cl)ccc2OC)n1` gave hcDAF-12 act -1.6, DAX1 inh-1 -0.2, ssDAF12 agonist -0.9, hgDAF12 agonist 3.4, AHR activator 12.3 and DAX1 inh-2 -1.2.
